Results from the supplement of paper PMC11732987, “Enantioselective OTUD7B fragment discovery through chemoproteomics screening and high-throughput optimisation” (Communications Chemistry, 2025).

What was measured:
Test in all cases: log2 ratio of Biotin-Ahx-Ub-VS probe labelling (fragment/DMSO); higher = less target engagement (more negative = stronger competition), active = hit call of the paper (q ≤ 0.05, log2 ratio ≤ -1)
Details in all cases: compound concentration: 200 uM; treatment time: 3 h
USP9X = USP9X (UniProt Q93008)
Summary of the method: (§1)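 In triplicate, 495 µg of HEK293T lysate per sample was incubated with fragment at 200 µM or vehicle for 3 h. Biotin-Ahx-Ub-VS was then added to 0.5 µM final for 1 h, and labelled DUBs were captured with NeutrAvidin, digested with LysC and trypsin, and measured by diaPASEF LC-MS/MS. Data are average log2 fragment/vehicle ratios by unpaired t-test from global-median-normalised Spectronaut label-free quantities, restricted to proteins with ≥2 unique peptides.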

UniProt O00487 = biological target: UniProt O00487
Sequence of UniProt O00487 (O00487 whole entry): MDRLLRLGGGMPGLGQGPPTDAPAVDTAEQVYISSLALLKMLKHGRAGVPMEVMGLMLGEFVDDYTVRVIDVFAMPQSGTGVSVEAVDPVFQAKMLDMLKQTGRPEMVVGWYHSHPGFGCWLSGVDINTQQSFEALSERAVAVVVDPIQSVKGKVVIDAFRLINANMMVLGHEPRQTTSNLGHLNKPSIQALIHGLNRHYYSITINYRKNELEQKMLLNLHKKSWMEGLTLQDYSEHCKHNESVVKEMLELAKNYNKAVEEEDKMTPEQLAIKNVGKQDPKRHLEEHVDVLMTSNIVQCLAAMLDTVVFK
Summary of the method: as §1

UniProt O00507 = biological target: UniProt O00507
Sequence of UniProt O00507 (O00507 whole entry): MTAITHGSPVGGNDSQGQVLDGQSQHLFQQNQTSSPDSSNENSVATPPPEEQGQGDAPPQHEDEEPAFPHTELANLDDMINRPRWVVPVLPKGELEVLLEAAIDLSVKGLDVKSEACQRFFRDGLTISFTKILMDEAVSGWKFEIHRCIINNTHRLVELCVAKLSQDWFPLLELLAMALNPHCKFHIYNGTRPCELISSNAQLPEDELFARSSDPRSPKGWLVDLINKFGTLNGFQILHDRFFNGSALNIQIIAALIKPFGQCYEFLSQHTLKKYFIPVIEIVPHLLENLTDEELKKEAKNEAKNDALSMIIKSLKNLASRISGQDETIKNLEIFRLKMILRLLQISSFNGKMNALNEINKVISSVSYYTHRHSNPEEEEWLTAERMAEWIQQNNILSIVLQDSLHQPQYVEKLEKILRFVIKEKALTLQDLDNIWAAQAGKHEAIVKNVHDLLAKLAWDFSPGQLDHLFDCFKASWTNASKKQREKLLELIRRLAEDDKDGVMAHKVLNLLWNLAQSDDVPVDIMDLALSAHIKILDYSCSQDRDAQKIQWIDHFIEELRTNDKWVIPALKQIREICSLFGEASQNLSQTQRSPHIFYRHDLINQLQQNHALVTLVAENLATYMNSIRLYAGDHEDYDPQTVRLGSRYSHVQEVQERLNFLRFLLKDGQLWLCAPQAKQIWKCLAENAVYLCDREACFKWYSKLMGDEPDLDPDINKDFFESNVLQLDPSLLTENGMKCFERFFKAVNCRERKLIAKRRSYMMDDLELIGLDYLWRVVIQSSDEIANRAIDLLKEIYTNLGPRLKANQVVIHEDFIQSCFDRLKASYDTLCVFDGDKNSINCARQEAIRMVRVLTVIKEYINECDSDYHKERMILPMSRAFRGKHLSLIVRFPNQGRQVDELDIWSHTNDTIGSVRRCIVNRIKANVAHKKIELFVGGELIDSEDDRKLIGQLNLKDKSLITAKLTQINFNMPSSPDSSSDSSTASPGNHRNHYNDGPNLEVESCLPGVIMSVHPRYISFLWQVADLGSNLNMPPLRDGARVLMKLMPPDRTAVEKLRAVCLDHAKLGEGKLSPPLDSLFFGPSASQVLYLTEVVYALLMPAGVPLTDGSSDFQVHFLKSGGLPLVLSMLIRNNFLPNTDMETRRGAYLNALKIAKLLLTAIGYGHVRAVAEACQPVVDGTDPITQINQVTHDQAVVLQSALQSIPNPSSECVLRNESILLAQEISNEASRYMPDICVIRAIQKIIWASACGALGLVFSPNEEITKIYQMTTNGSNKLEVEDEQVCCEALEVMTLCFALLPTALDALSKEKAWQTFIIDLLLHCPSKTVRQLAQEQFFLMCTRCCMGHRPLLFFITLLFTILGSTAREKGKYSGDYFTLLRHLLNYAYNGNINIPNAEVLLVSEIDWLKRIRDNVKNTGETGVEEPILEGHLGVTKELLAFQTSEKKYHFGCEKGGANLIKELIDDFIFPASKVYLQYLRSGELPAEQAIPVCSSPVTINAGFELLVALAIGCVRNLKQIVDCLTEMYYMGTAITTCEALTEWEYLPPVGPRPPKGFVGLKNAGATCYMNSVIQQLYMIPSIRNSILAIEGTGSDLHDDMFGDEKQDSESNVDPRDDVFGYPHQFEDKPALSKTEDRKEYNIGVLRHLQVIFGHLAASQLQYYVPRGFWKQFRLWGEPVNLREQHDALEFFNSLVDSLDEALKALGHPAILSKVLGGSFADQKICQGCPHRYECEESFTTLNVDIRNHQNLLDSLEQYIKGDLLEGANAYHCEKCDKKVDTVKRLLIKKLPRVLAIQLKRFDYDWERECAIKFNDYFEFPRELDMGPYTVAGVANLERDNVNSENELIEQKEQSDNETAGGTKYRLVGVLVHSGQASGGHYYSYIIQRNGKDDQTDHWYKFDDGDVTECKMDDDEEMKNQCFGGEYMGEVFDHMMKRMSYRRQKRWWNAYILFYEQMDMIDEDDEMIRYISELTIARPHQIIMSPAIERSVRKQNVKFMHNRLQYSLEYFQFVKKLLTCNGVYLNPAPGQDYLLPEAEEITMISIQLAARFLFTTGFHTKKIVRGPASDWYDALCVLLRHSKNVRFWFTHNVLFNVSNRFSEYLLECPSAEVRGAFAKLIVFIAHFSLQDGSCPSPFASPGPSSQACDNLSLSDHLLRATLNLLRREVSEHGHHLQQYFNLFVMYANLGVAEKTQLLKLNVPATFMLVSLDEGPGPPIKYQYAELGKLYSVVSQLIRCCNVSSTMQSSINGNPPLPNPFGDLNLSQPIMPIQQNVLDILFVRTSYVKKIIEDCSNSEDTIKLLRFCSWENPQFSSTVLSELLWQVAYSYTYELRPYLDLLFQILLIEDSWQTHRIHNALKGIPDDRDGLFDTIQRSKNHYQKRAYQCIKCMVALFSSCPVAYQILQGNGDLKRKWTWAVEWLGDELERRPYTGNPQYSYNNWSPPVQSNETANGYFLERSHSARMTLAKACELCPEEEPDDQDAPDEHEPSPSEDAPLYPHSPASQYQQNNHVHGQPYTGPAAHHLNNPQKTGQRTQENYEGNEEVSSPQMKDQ
Summary of the method: as §1

UniProt P51784 = biological target: UniProt P51784
Sequence of UniProt P51784 (P51784 whole entry): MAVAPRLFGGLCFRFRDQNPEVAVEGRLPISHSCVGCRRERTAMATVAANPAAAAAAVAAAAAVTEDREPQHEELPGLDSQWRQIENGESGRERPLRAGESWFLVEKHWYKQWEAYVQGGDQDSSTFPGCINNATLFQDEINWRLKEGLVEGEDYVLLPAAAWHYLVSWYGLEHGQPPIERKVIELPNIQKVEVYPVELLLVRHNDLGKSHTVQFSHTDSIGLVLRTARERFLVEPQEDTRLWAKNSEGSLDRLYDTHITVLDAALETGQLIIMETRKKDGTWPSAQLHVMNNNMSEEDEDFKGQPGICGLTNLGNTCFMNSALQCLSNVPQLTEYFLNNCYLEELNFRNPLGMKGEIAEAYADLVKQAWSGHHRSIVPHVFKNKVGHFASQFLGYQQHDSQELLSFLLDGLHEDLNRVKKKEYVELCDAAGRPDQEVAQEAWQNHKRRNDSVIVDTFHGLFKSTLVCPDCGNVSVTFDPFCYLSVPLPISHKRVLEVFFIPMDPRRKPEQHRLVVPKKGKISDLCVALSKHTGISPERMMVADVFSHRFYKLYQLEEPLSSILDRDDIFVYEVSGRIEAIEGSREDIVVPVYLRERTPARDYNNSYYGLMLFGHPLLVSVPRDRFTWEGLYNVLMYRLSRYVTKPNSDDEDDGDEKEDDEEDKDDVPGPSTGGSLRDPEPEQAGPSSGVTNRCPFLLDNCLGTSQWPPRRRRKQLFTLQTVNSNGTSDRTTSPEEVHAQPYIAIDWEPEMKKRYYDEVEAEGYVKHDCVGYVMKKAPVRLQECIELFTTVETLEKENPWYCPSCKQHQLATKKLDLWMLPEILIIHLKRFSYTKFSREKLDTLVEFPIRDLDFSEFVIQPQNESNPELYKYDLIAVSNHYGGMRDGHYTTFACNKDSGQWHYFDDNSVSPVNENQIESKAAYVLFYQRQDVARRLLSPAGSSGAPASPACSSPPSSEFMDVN
Summary of the method: as §1

UniProt Q5T2D3 = biological target: T1, UniProt Q5T2D3
T1 sequence (whole entry): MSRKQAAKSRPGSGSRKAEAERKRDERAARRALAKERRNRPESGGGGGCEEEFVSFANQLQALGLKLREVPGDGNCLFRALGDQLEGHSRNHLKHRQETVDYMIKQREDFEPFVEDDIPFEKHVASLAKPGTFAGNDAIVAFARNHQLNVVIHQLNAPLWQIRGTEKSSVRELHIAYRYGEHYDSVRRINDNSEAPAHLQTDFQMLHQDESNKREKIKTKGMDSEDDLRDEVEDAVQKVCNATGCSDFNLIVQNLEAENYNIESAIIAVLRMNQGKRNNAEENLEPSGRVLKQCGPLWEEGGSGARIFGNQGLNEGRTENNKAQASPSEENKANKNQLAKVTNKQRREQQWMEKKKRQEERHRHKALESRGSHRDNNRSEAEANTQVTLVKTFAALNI
Summary of the method: as §1

UniProt Q8TE49 = biological target: T2, UniProt Q8TE49
T2 sequence (whole entry): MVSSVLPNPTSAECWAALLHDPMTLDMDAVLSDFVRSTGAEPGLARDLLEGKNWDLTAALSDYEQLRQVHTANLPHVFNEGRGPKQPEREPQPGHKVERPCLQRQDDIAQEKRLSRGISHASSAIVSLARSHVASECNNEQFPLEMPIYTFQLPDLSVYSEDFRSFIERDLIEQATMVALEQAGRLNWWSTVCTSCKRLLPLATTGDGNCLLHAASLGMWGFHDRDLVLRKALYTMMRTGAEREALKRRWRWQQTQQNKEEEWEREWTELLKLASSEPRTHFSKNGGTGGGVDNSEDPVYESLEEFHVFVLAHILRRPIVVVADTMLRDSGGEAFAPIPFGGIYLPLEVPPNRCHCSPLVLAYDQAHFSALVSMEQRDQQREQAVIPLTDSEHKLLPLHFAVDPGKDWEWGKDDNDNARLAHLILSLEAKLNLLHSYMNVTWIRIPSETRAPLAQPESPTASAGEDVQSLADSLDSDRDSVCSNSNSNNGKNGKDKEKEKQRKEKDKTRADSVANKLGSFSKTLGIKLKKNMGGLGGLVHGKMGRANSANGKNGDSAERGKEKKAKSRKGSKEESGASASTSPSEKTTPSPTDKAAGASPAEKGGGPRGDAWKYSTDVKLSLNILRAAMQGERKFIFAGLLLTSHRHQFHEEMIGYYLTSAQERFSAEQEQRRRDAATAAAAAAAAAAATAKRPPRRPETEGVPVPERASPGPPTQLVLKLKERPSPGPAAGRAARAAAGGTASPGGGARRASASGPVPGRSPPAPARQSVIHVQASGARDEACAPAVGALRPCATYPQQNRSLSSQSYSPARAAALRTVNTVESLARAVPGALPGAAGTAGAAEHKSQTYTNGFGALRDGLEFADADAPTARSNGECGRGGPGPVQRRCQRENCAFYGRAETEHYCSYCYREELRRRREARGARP
Summary of the method: as §1

UniProt Q9P2H5 = biological target: T3, UniProt Q9P2H5
T3 sequence (whole entry): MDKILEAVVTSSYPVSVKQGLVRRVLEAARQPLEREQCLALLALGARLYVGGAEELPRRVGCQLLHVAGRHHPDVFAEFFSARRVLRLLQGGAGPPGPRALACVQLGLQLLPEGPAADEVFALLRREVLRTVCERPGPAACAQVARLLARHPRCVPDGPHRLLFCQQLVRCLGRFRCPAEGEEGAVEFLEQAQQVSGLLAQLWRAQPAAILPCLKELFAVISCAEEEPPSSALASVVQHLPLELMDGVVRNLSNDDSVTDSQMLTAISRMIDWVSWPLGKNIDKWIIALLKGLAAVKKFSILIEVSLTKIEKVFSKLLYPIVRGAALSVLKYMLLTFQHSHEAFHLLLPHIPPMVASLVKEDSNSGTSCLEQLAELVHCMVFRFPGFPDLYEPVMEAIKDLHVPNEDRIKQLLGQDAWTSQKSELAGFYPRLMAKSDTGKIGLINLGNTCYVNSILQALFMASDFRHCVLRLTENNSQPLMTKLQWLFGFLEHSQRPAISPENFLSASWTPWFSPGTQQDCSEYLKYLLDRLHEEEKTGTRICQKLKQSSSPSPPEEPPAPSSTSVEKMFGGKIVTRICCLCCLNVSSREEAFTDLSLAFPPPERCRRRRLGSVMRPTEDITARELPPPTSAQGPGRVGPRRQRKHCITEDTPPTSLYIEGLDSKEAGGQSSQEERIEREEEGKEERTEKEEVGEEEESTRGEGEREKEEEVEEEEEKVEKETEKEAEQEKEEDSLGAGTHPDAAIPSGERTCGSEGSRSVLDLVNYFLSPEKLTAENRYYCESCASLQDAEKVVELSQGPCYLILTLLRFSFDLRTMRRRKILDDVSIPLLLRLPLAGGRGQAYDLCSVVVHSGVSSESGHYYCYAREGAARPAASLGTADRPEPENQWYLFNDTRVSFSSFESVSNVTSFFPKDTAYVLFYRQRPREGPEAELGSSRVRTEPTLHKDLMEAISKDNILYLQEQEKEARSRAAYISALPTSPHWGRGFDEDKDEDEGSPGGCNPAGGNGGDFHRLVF
Summary of the method: as §1

UniProt Q9UGI0 = biological target: T4, UniProt Q9UGI0
T4 sequence (whole entry): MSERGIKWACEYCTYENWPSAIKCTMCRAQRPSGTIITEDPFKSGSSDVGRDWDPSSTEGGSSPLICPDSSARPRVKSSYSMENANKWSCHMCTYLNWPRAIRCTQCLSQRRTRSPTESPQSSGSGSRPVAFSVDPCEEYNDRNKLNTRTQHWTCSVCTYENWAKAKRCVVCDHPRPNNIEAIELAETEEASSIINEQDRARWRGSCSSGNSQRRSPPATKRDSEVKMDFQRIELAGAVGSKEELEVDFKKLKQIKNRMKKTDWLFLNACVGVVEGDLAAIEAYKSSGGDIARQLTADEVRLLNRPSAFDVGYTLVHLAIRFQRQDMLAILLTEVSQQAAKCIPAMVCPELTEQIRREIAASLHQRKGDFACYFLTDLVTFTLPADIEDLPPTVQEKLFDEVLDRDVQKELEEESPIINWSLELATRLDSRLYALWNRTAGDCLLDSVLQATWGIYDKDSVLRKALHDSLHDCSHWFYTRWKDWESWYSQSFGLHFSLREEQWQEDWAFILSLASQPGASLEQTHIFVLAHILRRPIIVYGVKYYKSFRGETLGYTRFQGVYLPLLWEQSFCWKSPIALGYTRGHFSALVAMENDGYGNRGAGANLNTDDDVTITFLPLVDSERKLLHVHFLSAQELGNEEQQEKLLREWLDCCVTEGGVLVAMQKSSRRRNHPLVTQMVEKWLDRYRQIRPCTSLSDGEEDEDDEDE
Summary of the method: as §1

YOD1 = biological target: T5, YOD1 (UniProt Q5VVQ6)
T5 sequence (whole entry): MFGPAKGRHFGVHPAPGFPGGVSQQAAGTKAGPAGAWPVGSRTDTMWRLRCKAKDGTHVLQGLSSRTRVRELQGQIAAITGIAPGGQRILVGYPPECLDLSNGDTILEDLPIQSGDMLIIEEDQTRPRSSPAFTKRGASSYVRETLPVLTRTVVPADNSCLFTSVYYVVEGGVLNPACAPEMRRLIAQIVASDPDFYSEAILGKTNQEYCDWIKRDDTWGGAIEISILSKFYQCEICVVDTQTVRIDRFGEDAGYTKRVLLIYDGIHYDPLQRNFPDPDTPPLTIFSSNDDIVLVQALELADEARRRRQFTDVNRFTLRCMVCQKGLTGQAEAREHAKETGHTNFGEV
Summary of the method: as §1

Measured: log2 ratio of Biotin-Ahx-Ub-VS probe labelling

CN(CCC(O)c1ccc(Br)cc1)C(=O)CCl (centres undefined)
active: UniProt Q8TE49 -1.29
inactive: USP9X -0.275 | UniProt O00487 -0.00696 | UniProt O00507 -0.198 | UniProt P51784 -0.124 | UniProt Q5T2D3 -0.111 | UniProt Q9P2H5 -0.328 | UniProt Q9UGI0 -0.555 | YOD1 0.00847
